# The list is not random: actives were taken first. Their share in the collection is about 9.4%.
# SMN2 splice up: increases expression of the SMN2 splice variant; HEK293 SMN2-luciferase splicing reporter, luminescence, 30-36 h; Potency, µM (top dose mostly 46.1 µM), for the others: at the highest dose activity change, positive = activation, hits mostly activators; actives 2.8% (n = 210,000); AID 1458; also: % of control where 0% means no effect; nearly all actives have a fitted effect of over 55% in size
#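 HEK293 cells carry an SMN2 […]–luciferase reporter in which exon 7 inclusion puts luciferase in frame. Cells were plated 10-12 h before compound addition, then incubated 30-36 h at 37C. ONE-Glo luminescence was read; sodium butyrate at 4.5 mM final served as control.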
# FLuc counter: inhibits or activates purified firefly luciferase, miR-21 counter-screen; P08659; purified FLuc, Km substrates, luminescence inhibition; Potency, µM (top dose mostly 57.5 µM), for the others: at the top dose activity change, negative = inhibition, usual class: inhibitors; actives 6.9% (n = 360,000); AID 588342;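 also: plate controls were vehicle for no effect and reference inhibitor for full effect; nearly all actives have a fitted effect of over 55% in size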
# Target sequence (P08659 whole entry, looked up): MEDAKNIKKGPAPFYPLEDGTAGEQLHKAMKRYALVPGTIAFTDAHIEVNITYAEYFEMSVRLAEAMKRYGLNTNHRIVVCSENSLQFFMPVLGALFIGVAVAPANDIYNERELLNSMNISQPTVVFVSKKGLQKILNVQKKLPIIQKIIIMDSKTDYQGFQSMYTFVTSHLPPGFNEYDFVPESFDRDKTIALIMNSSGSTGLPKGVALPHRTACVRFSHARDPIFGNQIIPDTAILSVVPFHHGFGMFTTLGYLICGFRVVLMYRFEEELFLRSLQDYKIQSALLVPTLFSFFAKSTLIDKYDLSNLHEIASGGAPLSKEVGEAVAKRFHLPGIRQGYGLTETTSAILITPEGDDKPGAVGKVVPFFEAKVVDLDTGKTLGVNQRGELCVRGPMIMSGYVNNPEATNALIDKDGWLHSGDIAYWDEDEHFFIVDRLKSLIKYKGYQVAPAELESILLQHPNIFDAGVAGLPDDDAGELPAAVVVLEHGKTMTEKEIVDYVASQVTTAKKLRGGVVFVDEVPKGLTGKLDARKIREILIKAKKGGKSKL
#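 Purified P. pyralis luciferase, 10 nM final, with Km-level 10 uM D-luciferin and 10 uM ATP in 50 mM Tris acetate pH 7.5, 10 mM Mg acetate, 0.01% Tween-20, 0.05% BSA; 6-point qHTS titration about 60 µM downward; luminescence read.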
# ELG1 repair inh: ELG1-dependent DNA repair inhibition; actives 2.3% (n = 330,000); Potency, µM (series often up to 46.1 µM), inactives show at the top dose activity change, negative = inhibition, actives largely listed as inhibitors; HEK293T ELG1-luciferase reporter, luminescence, 16 h; DNA damage induced by 5-fluorouridine; also: % is scaled to controls: 0 for no effect and ±100 for the full control effect; nearly all actives have a fitted effect of over 55% in size
#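 5-Fluorouridine DNA damage + compound/DMSO, 2,000 cells/well, 16 h, 37 °C/5% CO2. ONE-Glo, 30 min RT, luminescence. Readout = decrease in reporter signal.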
# NPC1 prom act: activators of NPC1 promoter | Huh7 NPC1 promoter luciferase reporter, 24 h | Potency, µM (titrated, usually from 9.22 µM), for inactives: at the top dose activation, actives largely listed as activators | actives 2.4% (n = 320,000) | AID 485313; also: % of control where 0% means no effect; nearly all actives have a fitted effect of over 60% in size
#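 Stably transfected Huh7 (NPC1 promoter→luciferase), 1500 cells/well in Opti-MEM + 10% FBS, 2 h settle, then compound 24 h at 37 °C. Luminescence after 10 min with Amplite reagent.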
# ELG1 genotox: genotoxicity induction in ELG1-luciferase HEK293T cells. actives 1.3% (n = 330,000). Potency, µM (series often up to 46 µM), for inactives: at the top dose activity change, positive = activation, hits mostly activators. AID 504466. HEK293T ELG1-luciferase reporter, luminescence, 16 h; also: % of control where 0% means no effect; nearly all actives have a fitted effect of over 60% in size
#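 Genotoxicity was scored as increased ELG1-luciferase reporter signal, measured by ONE-Glo luminescence (30 min, room temperature). Compound or vehicle exposure of the HEK293T reporter cells lasted 16 hr at 37°C.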
# Rab9 prom act: activates the Rab9 promoter; Potency, µM (highest dose often 9.22 µM), for inactives: at the highest dose activation, negative = inhibition, hits mostly activators; actives 2.8% (n = 320,000); Huh7 Rab9 promoter-luciferase reporter, luminescence, 24 h; also: % of control where 0% means no effect; nearly all actives have a fitted effect of over 60% in size
#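 Steps: seed 1500 Huh7 Rab9-luc cells per well, rest 2 h at 37 °C; add compound in DMSO; incubate 24 h; add luciferase reagent, 10 min ambient; read luminescence.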
# * hit, by the source's call; ? = inconclusive; nt = no result shown. Calls follow the shape of the dose curve; as a rule, active = well fitted curve in the direction sought with a large enough effect; inconclusive = small, poorly fitted or top-dose-only effect, or another doubt; inactive = no such curve, though single readings can be large; an effect the other way counts as inactive or inconclusive. Potency is read from the fitted curve at half-maximal effect.
SMILES,SMN2 splice up,FLuc counter,ELG1 repair inh,NPC1 prom act,ELG1 genotox,Rab9 prom act
NC(=O)c1c(NC(=O)c2cccnc2)sc2c1CCCCC2,nt,1.7µM*,?,2.2µM*,?,2.5µM*
O=C(N/N=C/c1ccc(F)cc1)c1cc[n+]([O-])cc1,nt,0%,10%,-2%,4%,0%
COc1ccccc1C(=O)Nc1ccccc1N1CCN(S(C)(=O)=O)CC1,?,2%,0%,-1%,-10%,-1%
Brc1ccc(/C=N/Nc2ccccn2)cc1,nt,6.7µM*,?,?,?,3.5µM*
O=C(CCCCCNC(=O)c1ccccc1Br)N=Nc1c(O)[nH]c2ccccc12,-3%,-4%,9.2µM*,-4%,-12%,-1%
O=C(CCC(=O)NNC(=O)c1ccc(Cl)cc1Cl)NCc1ccccc1,nt,1%,25%,-1%,1%,3%
COc1cc(/C=N/NC(=O)c2ccc(C)nc2)cc([N+](=O)[O-])c1O,2%,21µM*,-14%,0%,-2%,2%
CC(C)OC(=O)CSc1nc(N)c(C#N)cc1C#N,16%,0%,?,29%,?,?
c1ccc(CSc2ncn(-c3ccccc3)n2)cc1,14µM*,4.8µM*,?,3.2µM*,4.1µM*,2.2µM*
Cc1nc(-c2ccccc2)[nH]c(=O)c1Oc1ccc(Cl)cc1Cl,nt,-1%,8.2µM*,-3%,-12%,2%
CCN(CC)c1ccc(-n2c(O)c(C=C3N=c4ccccc4=N3)sc2=S)cc1,18%,-1%,14%,0%,3%,0%
C=CCNCC(=O)Nc1sc2c(c1C(=O)Nc1ccc(OC)cc1OC)CCC2,-4%,-3%,21µM*,-5%,-11%,-10%
Cc1cccc(N2CSC3=C(C#N)C(c4ccc(C)o4)CC(=O)N3C2)c1 (stereo not given),6%,17µM*,?,-3%,?,4%
Cc1ccc(-c2ccc(C(=O)O)[nH]2)cc1,-7%,19µM*,?,0%,15%,0%
O=C(Nc1cccc2ccccc12)c1ccc([N+](=O)[O-])o1,nt,2%,?,-13%,-10%,-8%
Cc1ccc(CSc2nc3cccnc3n2Cc2ccc(C(=O)NC3CCCCC3)cc2)cc1,nt,0.34µM*,nt,nt,nt,nt
COc1ccc(C(=O)c2coc3ccc(O)cc23)cc1,?,1.5µM*,?,?,?,5%
Cc1ccccc1NC(=O)CN(c1ccc(Cl)cc1Cl)S(=O)(=O)c1ccccc1,0%,1%,nt,nt,nt,nt
O=C(C1CCN(S(=O)(=O)c2cccc3cccnc23)CC1)N1CCN(c2ccc(Cl)cc2)CC1,-84%,1%,18µM*,-7%,-17%,-26%
CC(C)OC(=O)CSc1nc2cc3c(cc2cc1C#N)OCO3,?,0%,?,4µM*,?,?
CCCc1cnc(N2CCN(C(=S)NC)CC2)nc1,nt,17µM*,?,?,23µM*,4.5µM*
CCCN(Cc1cccs1)C(=O)Nc1ccc(Br)c(C)c1,nt,-13%,nt,nt,nt,nt
COc1ccc(CNC(=O)c2cccnc2Sc2ccc(Cl)cc2)cc1,-8%,-1%,6%,-1%,1%,3%
C/C=C/c1ccc(OCCSc2nc(C)cc(=O)[nH]2)c(OC)c1,10%,13µM*,?,-7%,?,9%
COc1cccc2cc(-c3cc(=O)oc4cc(C)c(OCC(C)=O)cc34)oc12,nt,1%,5.2µM*,3%,-6%,4%
COc1cccc(N2C(=O)CSC23C(=O)N(CC(=O)Nc2cccc(Cl)c2)c2ccccc23)c1 (stereo not given),nt,-3%,nt,nt,nt,nt
CCCOc1ccc(C2C(=O)N(C3CCCCCC3)CC(=O)N2Cc2ccc(OC)cc2)cc1OC (stereo not given),nt,-7%,nt,nt,nt,nt

# Bioassay records: PubChem, National Center for Advancing Translational Sciences (NCATS)
